# IL-1B inflam inh = blocks inflammasome-driven IL-1 beta release; 360,000 tested, 4.7% active; THP-1 LPS/ATP IL-1B secretion, AlphaLISA, 16 h; hits give low values; AID 743279; activity change, % at 57.5 µM; in the data active = activity change below about -50%; inconclusive = mostly about -30% to -49%
#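 Secreted IL-1B measured by AlphaLISA bead assay after 16 h compound exposure of THP-1 cells; compounds (final up to 57.5 uM) added 1 h before LPS (250 ng/mL) and ATP (1.25 mM) stimulation; lower signal means less secretion.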
# DT40 TDP1 no CPT = qHTS for Inhibitors of human tyrosyl-DNA phosphodiesterase 1 (TDP1): qHTS in cells in absence of CPT; DT40 Tdp1-/- hTDP1 cells, no CPT, ATP luminescence, 48 h; Potency, µM (series often up to 46.2 µM), for inactives: at the highest dose activity change, negative = growth inhibition, most hits filed as inhibitors; 420,000 tested, 15% active; note: potency is the fitted concentration of half-maximal effect; nearly all actives have a fitted effect of over 55% in size
#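 Growth kinetics read by CellTiter-Glo luminescence after ≥48 hr at 37 °C. Cells: DT40 Tdp1-/- stably carrying human TDP1, 400 per well, compound exposure in the absence of CPT (DMSO vehicle).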
# HT1080NT lethal = kills 2HG-producing HT-1080-NT fibrosarcoma cells | 360,000 tested, 1.6% active | AID 686970 | HT-1080-NT fibrosarcoma viability, CellTiter-Glo ATP luminescence, 48 h | Potency, µM (series often up to 46.1 µM), inactives show top-dose activity, negative = less viability, actives largely listed as cytotoxic;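 note: NT is the 2HG producing partner of a matched IDH1 knockdown line; potency is the fitted concentration of half-maximal effect; 0% = DMSO-treated cells and -100% = media-only wells without cells; nearly all actives have a fitted effect of over 55% in size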
#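 Toxicity toward the 2HG-producing NT line was scored as %Activity, normalised to DMSO and no-cell wells, from CellTiter-Glo luminescence after 48 hours' treatment.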
# DT40 TDP1 CPT = DT40-hTDP1 cell growth loss with CPT. chicken DT40 Tdp1-/-;hTDP1 cells + 20 nM CPT, ATP luminescence, 48 h. Potency, µM (titrated, usually from 46.2 µM), without a hit: at the top dose activity change, negative = growth inhibition, actives largely listed as inhibitors. 420,000 tested, 12% active. AID 686979; note: potency is the fitted concentration of half-maximal effect; nearly all actives have a fitted effect of over 55% in size
#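 Chicken DT40 Tdp1-/- cells complemented with human TDP1, 400 cells/well, exposed to compounds plus 20 nM camptothecin for at least 48 h at 37 C; viability read as ATP content by CellTiter-Glo luminescence.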
# HT1080 IDH1KD tx = kills HT-1080 cells with IDH1 knockdown | HT-1080 IDH1 knockdown viability, ATP luminescence, 48 h | AID 686971 | 360,000 tested, 2% active | Potency, µM (highest dose often 46.1 µM), without a hit: top-dose activity, negative = toxicity, actives largely listed as cytotoxic;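 note: potency is the fitted concentration of half-maximal effect; 0% = DMSO wells and -100% = cell-free medium wells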
#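 Assay cells: HT-1080 with IDH1 knockdown, 750 per well, RPMI/5% FBS. Exposure: 48 h at 37 °C following 2 h pre-incubation. Read: CellTiter-Glo luminescence; fitted concentration-response, curve class assigned.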
# * marks the source's active call; other numbers are inactive results; ? = inconclusive; . = no result given; [ ] = another dose, or the depositor's remark. A selection: hits, their analogues and other compounds. The true share with any hit is near 19%. Unless noted, calls come from the whole dose curve; as a rule, active = well fitted curve in the direction sought with a large enough effect; inconclusive = small, poorly fitted or top-dose-only effect, or another doubt; inactive = no such curve, though single readings can be large; an effect the other way counts as inactive or inconclusive. Unless noted, % is set by controls: 0 for no effect and ±100 for the full control effect.
SMILES,IL-1B inflam inh,DT40 TDP1 no CPT,HT1080NT lethal,DT40 TDP1 CPT,HT1080 IDH1KD tx
Cc1noc(C)c1S(=O)(=O)N(C)C[C@H]1Oc2c(NC(=O)Nc3ccc(C(F)(F)F)cc3)cccc2C(=O)N([C@H](C)CO)C[C@@H]1C,-21,23µM*,-19%,-106%,?
Cc1ccc(C)c(N2CCN(C(=O)COc3cc(=O)n(C)c4ccccc34)CC2)c1,-26,?,2%,15µM*,-16%
CCOC(=O)N1CCC(NC(=O)C2CCCN(Cc3nc(-c4cccc(C)c4)oc3C)C2)CC1 (configuration not stated),-27,2.6µM*,?,5.8µM*,?
COc1cc(C)cc2oc(=O)c(CC(=O)NCCc3ccc(Cl)cc3)c(C)c12,.,-26%,.,-27%,.
CCc1ccc(NC(=O)c2ccc(CNS(=O)(=O)c3ccc4c(c3)C(C)(C)C(=O)N4C)cc2)cc1,.,4.1µM*,.,?,.
CCOC1=C2[C@@H](CN(S(=O)(=O)c3ccc(C)cc3)[C@H]2c2cccc3ccccc23)[C@H]2C(=O)N(CC)C(=O)[C@H]2C1,5,?,4%,?,-15%
CCc1ccccc1Nc1ncnc2ccccc12,31,?,-11%,?,-1%
O=C(/C=C/c1ccccc1)Nc1cccnc1Oc1ccccc1F,?,-20%,-18%,1%,-20%
Cc1c(Cl)cccc1NC(=O)Nc1nnc(N2CCCCCC2)s1,.,-16%,.,-12%,.
O=C(CSc1nnc(-c2cc3ccccc3cc2O)n1Cc1ccco1)c1ccc(F)cc1,-14,16µM*,-27%,13µM*,?
O=C(Cn1cc(SCc2cccc(F)c2)c2ccccc21)N1CCCC1,.,21µM*,.,?,.
COc1ccccc1N1CCN(C(=O)/C=C/c2ccc3c(c2)OCO3)CC1,13,21µM*,10%,21µM*,5%
COc1ccc(/C=C(/C#N)c2nc(-c3ccc(Br)cc3)cs2)cc1,.,23µM*,.,?,.
Cc1ccc(C(=O)c2ccccc2C(=O)O)cc1C,18,0%,15%,9%,15%
Cc1cccc(C(=O)NCC(c2cccs2)S(=O)(=O)c2cccs2)c1 (configuration not stated),.,15µM*,.,?,.
Cc1cc(C)c(S(=O)(=O)Oc2ccccc2[N+](=O)[O-])c(C)c1,-4,18µM*,?,21µM*,?
CCCn1c(CCC(=O)Nc2cc(C(=O)OC)cc(C(=O)OC)c2)nc2cccnc21,.,?,.,29µM*,.
O=C1NC(=S)SC1=Cc1cc(Br)ccc1O,?,-13%,-14%,29µM*,-10%
FC(F)(F)c1cccc(NC(=S)Nc2ccc(Cl)c(Cl)c2)c1,-87*,13µM*,?,?,?
CC(NC(=O)Cc1ccc(NC(=O)N2CCSc3ncccc32)cc1)c1ccccc1 (configuration not stated),.,?,.,-30%,.
Cc1cc(NC(=O)c2ccc(S(=O)(=O)N3CCCC3)cc2)nc2c1c(=O)oc1ccccc12,2,10µM*,3%,7.3µM*,4%
O=C(COC(=O)c1ccccc1O)NCc1ccccc1Cl,-18,-4%,4%,7%,6%
Cc1ccc(-n2c(SCC(=O)N3CCOCC3)nnc2-c2ccncc2)cc1,-3,0%,9%,-1%,26%
Cc1ccc([C@@H]2CC(=O)[C@@H]3CN(S(=O)(=O)c4ccc(C)cc4)[C@H](c4ccccc4)C[C@@H]3N2S(=O)(=O)c2ccc(C)cc2)cc1,-7,-18%,16%,-16%,14%
CCSc1oc(-c2cccs2)nc1S(=O)(=O)c1ccccc1,0,?,-2%,?,1%
SMILES,IL-1B inflam inh,DT40 TDP1 no CPT,HT1080NT lethal,DT40 TDP1 CPT,HT1080 IDH1KD tx
O=C(Nc1ccc(N2CCOCC2)cc1)c1cn2ccccc2n1,-14,10µM*,-25%,13µM*,?
Cc1ccc(NC(=O)C2CCN(S(=O)(=O)c3cnc[nH]3)CC2)cc1C,19,-1%,4%,-8%,4%
CCCCCCCCc1nc(SCC(C)=O)n[nH]1,-17,-23%,-2%,?,-7%
CCCC(NC(=O)CCc1c(C)c2cc3c4c(oc3c(C)c2oc1=O)CCCC4)C(=O)O (configuration not stated),21,-10%,-28%,12µM*,-13%
O=c1c2ccccc2ncn1CCOc1ccccc1[N+](=O)[O-],13,-24%,-2%,-20%,0%
COc1ccc(C(=O)NCCc2ccc(C(F)(F)F)cc2)cc1S(=O)(=O)N1CCOCC1,14,?,5%,-21%,11%
CCOc1ccc2cc(/C=C/C(=O)c3ccco3)c(Cl)nc2c1,?,21µM*,-18%,?,9%
COC(=O)[C@@]1(Cc2ccccc2)[C@H]2C(=O)N(C)C(=O)[C@H]2[C@H]2CN=C(SCC3CC3)N21,-5,-19%,-1%,3.7µM*,-1%
Cc1cc(C(=O)Nc2c(C)n(C)n(-c3ccccc3)c2=O)c2ccccc2n1,1,9%,14%,1%,11%
C[C@H](NC(=O)[C@H](Cc1ccccc1)n1c(=O)[nH]c2ccccc2c1=O)C(=O)N1CCC(C(=O)O)CC1,14,-4%,0%,-10%,5%
NC(=O)c1ccsc1NC(=O)COC(=O)/C=C/c1ccccc1[N+](=O)[O-],19,16µM*,-5%,?,-6%
COc1ncc2nc(C)c(=O)n(CCC#N)c2n1,.,-12%,.,14%,.
CCC(C)Sc1ccc([C@H]2N[C@@](CC(C)C)(C(=O)OC)[C@H]3C(=O)N(CC)C(=O)[C@@H]23)cc1 (some centres not stated),0,?,8%,?,7%
Cc1cc(NC(=O)CSc2nnnn2-c2ccc(C(C)C)cc2)no1,3,?,-13%,?,-8%
FC(F)(F)c1ccc(/C=N/NC(=S)NC2CCCCC2)cc1,2,5.8µM*,-19%,?,-26%
O=C(NN=Cc1ccc(Cl)cc1Cl)c1ccccc1,-29,?,-11%,-25%,-14%
CCN(CC)c1ccc(NC(=O)c2sc3ccccc3c2Cl)cc1,.,21µM*,.,21µM*,.
N#Cc1cccc(NC(=O)N2CC3(CCN(C(=O)c4cc(C(F)(F)F)cc(C(F)(F)F)c4)CC3)C2)c1,.,-21%,.,-3%,.
CCOC(=O)c1nn2c(C(F)(F)F)cc(-c3ccc(C)cc3)nc2c1Cl,.,-13%,.,0%,.
COc1cccc(C(O)c2ncc(-c3ccccc3)[nH]2)c1 (configuration not stated),18,-23%,15%,?,7%
Cc1ccc(-c2cccc(C(=O)NCCc3ccccc3)n2)c2ccccc12,-14,16µM*,-26%,26µM*,-17%
CCOCCOC(=O)c1[nH]c2c(c1C)C(=O)CC(c1cc(OC)c(OC)c(OC)c1)C2 (configuration not stated),1,9.2µM*,-16%,10µM*,-22%

# From PubChem
